Laboratory results from PubChem BioAssay AID1851 (National Center for Advancing Translational Sciences (NCATS), 2009).
Several values for one entry are separate records, joined by “and”; a condition that tells them apart may be missing. Identical values can stand only once. Screen size: about 16,000 compounds; about 5,100 (32%) were called active. Roughly 25% stayed inconclusive and do not appear here. This is one part of the list. Unmarked numbers belong to inactive results. The call rests on the fitted dose curve; in most records, active means well fitted curve in the direction sought with a large enough effect; inconclusive means small, poorly fitted or top-dose-only effect, or effect the other way; inactive means no such curve, though single readings can be large or run the other way.

biological target: Cytochrome P450 3A4 (Homo sapiens) (UniProt P08684); test: Cytochrome panel assay with activity outcomes; settings: recombinant CYP, pro-luciferin dealkylation, luminescence, p450-cyp3a4; series mostly up to 57.1 µM
Sequence (P08684 whole entry, looked up): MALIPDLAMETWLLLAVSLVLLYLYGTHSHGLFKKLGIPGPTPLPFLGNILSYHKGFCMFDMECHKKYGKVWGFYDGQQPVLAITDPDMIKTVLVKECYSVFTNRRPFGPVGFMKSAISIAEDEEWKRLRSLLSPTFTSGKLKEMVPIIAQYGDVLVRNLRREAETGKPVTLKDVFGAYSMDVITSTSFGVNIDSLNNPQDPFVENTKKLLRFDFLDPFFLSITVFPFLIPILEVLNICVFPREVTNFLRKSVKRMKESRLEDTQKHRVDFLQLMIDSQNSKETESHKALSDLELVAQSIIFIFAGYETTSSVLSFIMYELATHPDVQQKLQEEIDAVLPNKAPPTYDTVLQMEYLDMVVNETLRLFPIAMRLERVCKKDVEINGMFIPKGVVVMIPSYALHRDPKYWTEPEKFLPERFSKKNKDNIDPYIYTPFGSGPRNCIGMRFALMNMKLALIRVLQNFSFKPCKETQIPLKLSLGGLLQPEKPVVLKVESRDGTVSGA
On the % scale 0 is the no-effect control and ±100 the full control effect.

SMILES	AC50	activity, negative = inhibition
O=C(NCc1ccccc1)c1cccc(COc2cccc(Cl)c2)c1	–	-29.3% [at 11.4 µM]
Cn1c(=O)c2cc(S(=O)(=O)NCCC(=O)NCCc3ccc(Cl)cc3)ccc2n(C)c1=O	12.6 µM (active)	–
O=C(O)CC(c1ccccc1)n1cnnn1 (centres undefined)	inactive	–
CNc1ncnc2ccc(-c3cccc(NS(C)(=O)=O)c3)cc12	12.6 µM (active)	–
CC(CO)(CO)N=Cc1cc(I)cc(I)c1O	–	-15.2% [at 11.4 µM]
CC(O)(CS(=O)(=O)Cc1ccccc1Cl)C(=O)Nc1cccc(C(F)(F)F)c1 (centres undefined)	2.51 µM (active)	–
CC(=O)NC1(c2ccc(F)cc2)CCN(C(=O)Nc2ccc(F)cc2F)CC1	inactive	–
COc1ccc(C2C3=C(CC(C)(C)CC3=O)Oc3ncn(CC(C)C)c(=N)c32)cc1 (centres undefined)	12.6 µM (active)	–
S=c1[nH]c2cc(Cl)ccc2s1	–	-16.9% [at 2.29 µM]
COc1cccc(-c2nccc(NCc3ccccc3)n2)c1	3.98 µM (active)	–
COc1cccc(-c2nc(NCc3cccs3)c3ccccc3n2)c1	3.16 µM (active)	–
COc1ccc(Oc2ncc3nc(-c4ccc(F)cc4)c(=O)n(Cc4cccs4)c3n2)cc1	15.8 µM (active)	–
COCC(=O)N1CCC2(CC1)CCN(c1ncccn1)CC2	inactive	–
Cc1ccccc1S(=O)(=O)O[C@@H]1NS(=O)(=O)c2ccccc21	–	-3.69% [at 11.4 µM]
Cc1ccc(C(=O)N/N=C/c2ccc([N+](=O)[O-])s2)cc1	inactive	–
COc1ccccc1CNc1ncnc2ccc(-c3ccc(C(=O)N(C)C)cc3)cc12	10 µM (active)	–
CCSc1nnc(NC(=O)Cc2ccc(OC)c(OC)c2)s1	–	-2.65% [at 2.29 µM]
O=c1oc2c(Cl)cc(Cl)cc2cc1-c1nnc(Nc2ccccc2F)s1	inactive	–
CCN(CC)CCCN(Cc1cc2ccc(C)c(C)c2[nH]c1=O)C(=O)NC1CCCCC1	2.82 µM (active)	–
CSc1ncnc2c1ncn2[C@@H]1O[C@@H](CO)[C@H](O)O[C@@H]1O	–	-26.2% [at 11.4 µM]
O=C1C2C3C=CC(C3)C2C(=O)N1c1ncn[nH]1 (centres undefined)	inactive	–
O=C1C[C@@H](O)[C@@H](O)[C@H]2[C@@H]3C(=O)N(C[C@@H]4CCCO4)C(=O)[C@@H]3CC[C@H]12	–	9.5% [at 11.4 µM] and -5.79% [at 11.4 µM]
O=C(O)Cc1ccc2c(c1)N(S(=O)(=O)c1cccc(C(F)(F)F)c1)CC(C(=O)O)O2 (centres undefined)	–	-7.46% [at 2.29 µM]
COc1cccc([C@@H]2Oc3ccc(OC)cc3/C(=N/OC[C@@H](C)[C@H](OCc3ccccc3)C(C)C)[C@@H]2O)c1	3.16 µM (active)	–

SMILES	AC50	activity, negative = inhibition
CN1CCN(S(=O)(=O)c2ccc3[nH]cc(C(=O)O)c(=O)c3c2)CC1	inactive	–
COc1ccc(CNc2nc3ccccc3n2Cc2ccccc2)cc1OC	3.98 µM (active)	–
Cn1c(=O)cc(OCCCC(=O)Nc2cccnc2)c2ccccc21	6.31 µM (active)	–
Cc1noc(C)c1-c1nccc(Nc2ccc(F)cc2)n1	12.6 µM (active)	–
CCOc1ccc(-n2c(SCC(=O)Nc3ccccc3C)n[nH]c2=O)cc1	12.6 µM (active)	–
O=C(c1cccc(F)c1)N1CCC2(CCN(Cc3ccccc3)CC2)CC1	inactive	–
COc1ncc2nc(-c3cccs3)c(=O)n(-c3ccccc3)c2n1	inactive	–
C#CCN1C(C)=C(C(=O)OC)[C@@H](c2cccc([N+](=O)[O-])c2)C(C(=O)OCC)=C1C	3.16 µM (active)	–
CC(C)NC[C@@H](O)COc1cccc2ccccc12	inactive	–
O=C(O)[C@H](/C=C\c1ccccc1)c1ccccc1	–	-11.9% [at 11.4 µM]
C=CCN1CCc2cc(O)c(O)cc2[C@H](c2ccccc2)C1	inactive	–
CC(C)c1nnc(-c2ccc(Cl)cc2)c(N(C)C)n1	–	-7.47% [at 2.29 µM]
O=C(O)C[C@H](Cc1ccccc1)C(=O)O	–	-6.62% [at 11.4 µM]
COc1cc(/C=C2/C(=N)N3C=CSC3=NC2=O)ccc1OCCCOc1c(C)cccc1C	20 µM (active)	–
CCOc1ccc(-n2ccnc2SCC(=O)Nc2nnc(CC)s2)cc1	14.1 µM (active)	–
CN(C)CCCN=c1c2ccccc2n(C)c2[nH]c(=O)n(C)c(=O)c12	–	2.56% [at 11.4 µM]
Cc1noc(C)c1-c1nccc(N2CCN(C)CC2)n1	inactive	–
O=S(=O)(O)c1ccc2cc(N=Nc3cc(S(=O)(=O)O)c4cccnc4c3O)ccc2c1	–	-6.99% [at 11.4 µM]
N#C[C@H](c1ccccc1)N1CCCN([C@@H](C#N)c2ccccc2)C1c1ccccc1O (some centres undefined)	–	-24.5% [at 11.4 µM]
Fc1ccc(Cn2c(SCc3ccc(F)c(C(F)(F)F)c3)nnc2C(F)(F)F)cc1	20 µM (active)	–
CCOC(=O)C1=C(CSc2nc(-c3ccccc3)ccc2C#N)OC(N)=C(C#N)C1c1ccc(OC)cc1 (centres undefined)	–	-22.9% [at 2.29 µM]
Cc1cc(NC(=O)c2cc(C(C)C)on2)no1	inactive	–
C=CCOc1c(Br)cc(CNc2ccc(NC(=O)C(C)C)c(OC)c2)cc1OC	3.55 µM (active)	–
Cc1cccc(-c2noc(-c3cc4ccccc4oc3=O)n2)c1	8.91 µM (active)	–

SMILES	AC50	activity, negative = inhibition
CC12CCC(C(=O)Nc3ncc([N+](=O)[O-])s3)(OC1=O)C2(C)C (centres undefined)	15.8 µM (active)	–
CCn1c(CNC(=O)COc2ccc(C(C)C)cc2)nnc1SCC(=O)Nc1cc(F)ccc1C	10 µM (active)	–
O=C(OCCN1CCCCC1)c1c[nH]c2ccccc12	inactive	–
CCOc1nc(NC(C)C)nc(NC(C)C)n1	inactive	–
Nc1ncnc2c1ncn2CCCCC(=O)O	–	-8.48% [at 11.4 µM]
O=P(O)(O)O[C@@H]1O[C@H](CO)[C@@H](O)[C@H](O)[C@@H]1O	–	-3.16% [at 11.4 µM]
CCN1C(=O)[C@H]2[C@H]3[C@H](O)[C@H](O)C/C(=N/NC(=O)OCc4ccccc4)[C@@H]3CC[C@@H]2C1=O	–	-8.99% [at 11.4 µM]
CCOC(=O)Cc1csc(NS(=O)(=O)c2ccccc2)n1	–	6.45% [at 2.29 µM]
Cc1ccc(Nc2nc(-c3sc(NC(=O)c4ccc([N+](=O)[O-])cc4)nc3C)cs2)cc1	10 µM (active)	–
C[N+]1(C)C[C@@H](O)C[C@@H]1C(=O)[O-]	inactive	–
CC(=O)Nc1ccc(S(=O)(=O)N=S(C)C)cc1	inactive	–
O=S(=O)(c1ccccc1)N1CCC[C@@]2(CCN(c3cccc(-c4ccccc4)c3)C2)C1	12.6 µM (active)	–
COC(=O)C/C=C\[C@@H](C)[C@@H](/C=N\O[C@@H](C)c1cn([C@H]2COC[C@H]2O)nn1)NS(=O)(=O)c1ccc(C)cc1	3.98 µM (active)	–
CN(C)c1ccc(NC(=O)c2cccc(N3C(=O)C4C5C=CC(C5)C4C3=O)c2)cc1 (centres undefined)	inactive	–
O=C(c1cnccn1)N1CCC[C@@]2(CCN(c3ccncc3)C2)C1	3.16 µM (active)	–
COc1ccc(CCCC(=O)NC2CCCCC2)cc1	20 µM (active)	–
CC1CCc2cc(F)ccc2N1C(=O)CSc1nnc2c(n1)[nH]c1ccc(F)cc12 (centres undefined)	2 µM (active)	–
O=C(CCCn1c(=S)[nH]c2cc3c(cc2c1=O)OCO3)N1CCN(c2ncccn2)CC1	2 µM (active)	–
Cc1nc(C(=O)Nc2cccc(Cl)c2Cl)nn1-c1cc(OC(C)C)c(Cl)cc1Cl	inactive	–
N[C@@H](Cc1ccc(O)c(O)c1)C(=O)O	inactive	–
O=C(Nc1ccc(Cl)cc1)c1cnc(-c2ccccc2)nc1-c1ccccc1	inactive	–
NS(=O)(=O)c1ccc(NCc2ccccc2OCc2ccccc2F)cc1	15.8 µM (active)	–
Cc1ccc(NC(=O)c2sccc2SCc2cccc(C(F)(F)F)c2)cc1	1 µM (active)	–
CC(=O)N1CCC2(CC1)CN(C(=O)Nc1cccc(C#N)c1)C2	inactive	–

SMILES	AC50	activity, negative = inhibition
Cc1cccc(NC(=O)c2cccc(N3C(=O)C4C5CCC(C5)C4C3=O)c2)c1C (centres undefined)	11.2 µM (active)	–
COc1ccc(CNc2ncncc2-c2cccc(NS(C)(=O)=O)c2)c(OC)c1	0.251 µM (active)	–
CCN(CC)c1ccc(NC(=O)c2cccc(F)c2)c(C)c1	–	2.35% [at 2.29 µM]
CCC(=O)Nc1ccccc1C(=O)OCC(=O)c1ccccc1	inactive	–
O=C(NC(=S)N(CCCCO)C1CCCCC1)c1sc2ccccc2c1Cl	3.16 µM (active)	–
CO[C@@H]1COC(=O)[C@@H](CCSC)NC(=O)C/C=C\[C@@H](C)COC(=O)[C@H](C)NC(=O)C/C=C\[C@H]1C	–	-17.8% [at 11.4 µM]
Cc1cc(C)cc(C(=O)N(NC(=O)Nc2ccc(Cl)cc2)C(C)(C)C)c1	15.8 µM (active)	–
COC(=O)C1=C(C)NC(C)=C([N+](=O)[O-])[C@@H]1c1ccccc1C(F)(F)F	12.6 µM (active)	–
C#CCCCO/N=C1/C[C@@H](O)[C@@H](O)[C@@H]2[C@@H]3C(=O)N([C@@H](C)c4ccccc4)C(=O)[C@H]3CC[C@@H]12	3.98 µM (active)	–
C=C(CC1([C@@H](NP(=O)(c2ccccc2)c2ccccc2)[C@H]2C[C@@H]2CCCC)CC1)c1ccccc1	1.58 µM (active)	–
Fc1ccc(-c2ccnc3nc(N4CCOCC4)nn23)cc1	inactive	–
COc1cc(/C=N/O)cc(Br)c1OCc1cccc(Cl)c1	14.1 µM (active)	–
Cc1ccc(N(C(=O)Cn2nnc(-c3ccc(F)cc3)n2)C(CC(C)C)C(=O)NCC2CCCO2)cc1 (centres undefined)	14.1 µM (active)	–
Cc1noc(C)c1-c1nc(NC2CCNCC2)c2ccccc2n1	inactive	–
COc1ccc(NC(=O)c2ccc(C)cc2Cl)c([N+](=O)[O-])c1	20 µM (active)	–
O=C1c2cccc3cccc(c23)C(=O)N1CC1CCN(CC(O)COc2ccc3ccccc3c2)CC1 (centres undefined)	7.94 µM (active)	–
CC(=O)COc1ccc2c(C)c(C)c(=O)oc2c1	–	-1.64% [at 2.29 µM]
CN(CC(=O)N1CCN(c2ccccc2)CC1)S(=O)(=O)c1cnc[nH]1	11.2 µM (active)	–
O=C1C2C3C=CC(C3)C2C(=O)N1/N=C/c1cn(Cc2ccccc2)c2ccccc12 (centres undefined)	–	-22.4% [at 11.4 µM]
CC(=O)NCCNc1cc(-c2ccccc2CN(C)C)ncn1	inactive	–
CC1(C)Oc2ccc(C#N)cc2[C@H](N2CCCC2=O)[C@H]1O	inactive	–
O=C(NC(Cc1ccccc1)C(=O)O)/C(=C\c1ccco1)NC(=O)c1ccc(Br)cc1 (centres undefined)	inactive	–
